Results: PubChem BioAssay AID588342 (National Center for Advancing Translational Sciences (NCATS), 2011)
Among all 360,000 compounds or so, about 25,000 (6.9%) were called active. Another 9% or so got no clear call; they are omitted. The call rests on the fitted dose curve; in most records, active means well fitted inhibition curve with a large enough effect; inconclusive means small, poorly fitted or top-dose-only effect; inactive means flat fitted curve, though single readings scatter. What follows is part of a selection rich in actives, with near analogues and random picks from the rest. Where a call stands in place of a potency, no number is given.

Target: Luciferin 4-monooxygenase (Photinus pyralis) (UniProt P08659)
Sequence (P08659 whole entry, looked up): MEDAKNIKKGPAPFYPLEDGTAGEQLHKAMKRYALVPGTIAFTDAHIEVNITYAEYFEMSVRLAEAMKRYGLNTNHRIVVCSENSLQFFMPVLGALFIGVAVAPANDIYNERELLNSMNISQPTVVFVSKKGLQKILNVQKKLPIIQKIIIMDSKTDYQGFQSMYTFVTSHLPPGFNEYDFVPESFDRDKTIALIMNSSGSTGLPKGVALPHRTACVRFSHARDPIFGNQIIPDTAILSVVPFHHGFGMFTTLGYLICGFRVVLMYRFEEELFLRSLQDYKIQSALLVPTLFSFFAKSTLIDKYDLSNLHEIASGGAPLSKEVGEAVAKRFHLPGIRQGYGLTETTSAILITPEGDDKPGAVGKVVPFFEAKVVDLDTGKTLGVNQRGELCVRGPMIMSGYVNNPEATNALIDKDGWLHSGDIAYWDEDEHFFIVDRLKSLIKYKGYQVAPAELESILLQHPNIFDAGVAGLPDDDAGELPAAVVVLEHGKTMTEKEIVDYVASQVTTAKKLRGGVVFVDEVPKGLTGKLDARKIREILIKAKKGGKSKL
Experiment: qHTS profiling assay for firefly luciferase inhibitor/activator using purifed enzyme and Km concentrations of substrates (counterscreen for miR-21 project); further: nearly all actives have a fitted effect of over 55% in size
Conditions: purified FLuc, luminescence inhibition; series mostly up to 57.5 µM
Procedure, shortened: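 Biochemical qHTS of compounds, final roughly 60 µM downward over six points, against 10 nM purified firefly luciferase using Km concentrations of substrates (10 uM D-luciferin, 10 uM ATP) in Tris acetate pH 7.5 buffer; luminescence output.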
Potency means the concentration at half of the fitted maximal effect.

How did the Potency turn out when O=C1C=C(c2cc(C(F)(F)F)cc(C(F)(F)F)c2)C[C@@H](c2ccc3c(c2)OCO3)C1 was run?
Its Potency is “inactive”.

How did the Potency turn out when CCOC(=O)c1c(C)[nH]c(C(=O)OCC(=O)N2CCCC2=O)c1C was run?
Its Potency is 12 µM (active).

How did the Potency turn out when CC(=O)Oc1ccc(-c2nc3c(C)cccc3c(=O)o2)cc1 was run?
Its Potency is “inactive”.

CCN(CC)c1cc(NC2CCCCC2)c2c3c(onc13)-c1ccccc1C2=O was tested. Which Potency did it give?
Its Potency is “inactive”.

For CC(=O)c1sc(NC(=O)C2=NN(c3ccccc3)C(=O)CC2)nc1C, which Potency is on record?
The Potency was “inactive”.

O=C1NNC(c2ccccc2)=N/C1=C\c1ccc(Cl)cc1 was tested. Which Potency did it give?
The Potency was “inactive”.

How did the Potency turn out when C=CCN(C(=O)Nc1ccc2c(c1)nc(C)n2C)c1ccccc1 was run?
The Potency was 15.1 µM (active).

How did the Potency turn out when CC(=O)N/N=C/c1cc2c(cc1[N+](=O)[O-])OCO2 was run?
Its Potency is “inactive”.

For O=C(OCc1cc(=O)n2nc(C3CC3)sc2n1)c1ccccc1Cl, which Potency is on record?
The Potency was 16.9 µM (active).

Cn1c(CCN2CCCC2)nc2cc(NS(=O)(=O)c3ccccc3)ccc21 was tested. Which Potency did it give?
The Potency was “inactive”.

Which Potency does the source give for COc1ccc(-c2[nH]c3c(c2-c2c(-n4cccc4)n(C)c(=O)n(C)c2=O)c(=O)n(C)c(=O)n3C)cc1 here?
The Potency was “inactive”.

How did the Potency turn out when COc1cccc(CSc2nc3nc(C)cc(C)n3n2)c1 was run?
The Potency was “inactive”.

COCCN1Cc2cccc(C(=O)Nc3ccccc3OC)c2C1=O was tested. Which Potency did it give?
Its Potency is “inactive”.

With O=C(C1CCN(CC2CCCCC2)CC1)N1CCCC1 as the compound, how does the Potency read?
The Potency was “inactive”.

CC(C)(C)c1ccc(/C=C2\Oc3c(ccc(O)c3CN3CCN(CCO)CC3)C2=O)cc1 was tested. Which Potency did it give?
Its Potency is “inactive”.

For Cc1ccc(S(=O)(=O)N2CCCCC2)cc1NC(=O)c1cccnc1, which Potency is on record?
Its Potency is “inactive”.

How did the Potency turn out when O=C(Nn1cnc2ccccc2c1=O)c1ccccc1 was run?
The Potency was “inactive”.

How did the Potency turn out when O=C(CSc1ncc(S(=O)(=O)c2ccc(Br)cc2)c(=O)[nH]1)Nc1ccc2c(c1)OCCO2 was run?
The Potency was 9.53 µM (active).

COC(=O)c1cc(NC(=O)C2C3C=CC(C3)C2C(=O)O)cc(C(=O)OC)c1 (centres undefined) was tested. Which Potency did it give?
Its Potency is “inactive”.

How did the Potency turn out when CCNC(=O)CC1C(=O)N(c2ccc(OC)cc2)C(=O)N1CCOC (centres undefined) was run?
Its Potency is “inactive”.

CN1C(=O)/C(=C/c2ccco2)SC1=Nc1cccc(C(=O)O)c1 was tested. Which Potency did it give?
Its Potency is “inactive”.

Which Potency does the source give for CCOc1ccc(CNC(=O)c2ccc3nc(CC)c(CC)nc3c2)cc1OC here?
The Potency was “inactive”.

How did the Potency turn out when O=C(CCc1nnc2ccc(NCc3ccco3)nn12)Nc1cc(F)ccc1F was run?
The Potency was “inactive”.

For c1csc(-c2nc(-c3ccncc3)no2)c1, which Potency is on record?
Its Potency is 13.5 µM (active).

How did the Potency turn out when O=C(Nc1ccccc1F)c1ccc2c(c1)OCO2 was run?
The Potency was 19 µM (active).

With Cc1csc2nc(COc3ccc(NC(=O)COc4ccccc4)cc3)cc(=O)n12 as the compound, how does the Potency read?
The Potency was “inactive”.

Which Potency does the source give for CCC(=O)N1CCc2cc(Br)cc(S(=O)(=O)Nc3ccc(C)cc3C)c21 here?
Its Potency is “inactive”.

Which Potency does the source give for COc1cccc(N2CCN(C(=O)CCCCCn3c(=O)[nH]c4ccccc4c3=O)CC2)c1 here?
The Potency was “inactive”.

COC(=O)c1ccc(Cn2c(SCC(=O)N(C)c3ccccc3)nc3ccccc32)cc1 was tested. Which Potency did it give?
Its Potency is “inactive”.

Which Potency does the source give for Cc1cccc(NC(=O)/C=C/c2ccc3c(c2)OCO3)n1 here?
Its Potency is 0.849 µM (active).

CCOc1ccc(OCC)c(NC(=O)c2cc(C)nc3c2c(C)nn3-c2cccc(Cl)c2C)c1 was tested. Which Potency did it give?
The Potency was “inactive”.

How did the Potency turn out when COc1ccccc1-c1nnc(C2CCN(C(=O)c3ccc(Cl)cc3)CC2)o1 was run?
Its Potency is “inactive”.

Cc1ccccc1C(=O)N1CCC(C(=O)Nc2ccc(S(=O)(=O)N(C)C(C)C)cc2)CC1 was tested. Which Potency did it give?
The Potency was “inactive”.

CCOC(=O)C1CCN(c2ncnc3c2c(-c2ccccc2)cn3-c2cccc(C)c2)CC1 was tested. Which Potency did it give?
The Potency was “inactive”.

With Cc1cccc(OCC(=O)NCC(=O)N/N=C/c2ccc(N(C)C)cc2)c1 as the compound, how does the Potency read?
Its Potency is “inactive”.

How did the Potency turn out when O=C(CCc1nc(CN2CCN(S(=O)(=O)c3ccc(Cl)cc3)CC2)no1)N1CCCCC1 was run?
Its Potency is “inactive”.

With COc1ccc(C(=O)Nc2nonc2-c2ccc(OC)c(OC)c2)cc1Cl as the compound, how does the Potency read?
Its Potency is “inactive”.

Which Potency does the source give for Cc1nnc2n1N=C(c1ccc3c(c1)NC(=O)CO3)CS2 here?
The Potency was “inactive”.

For COc1ccc(-n2nc(C(=O)NCC(=O)N3CCN(c4ccccc4OC)CC3)c3ccccc3c2=O)c(OC)c1, which Potency is on record?
The Potency was 1.69 µM (active).

With CCn1cc2nc(SCc3cccc(F)c3)n(CCc3ccccc3)c(=O)c2n1 as the compound, how does the Potency read?
The Potency was “inactive”.

Which Potency does the source give for CCOC(=O)CC1(NC(=O)c2cc(COc3cncc(Cl)c3)on2)CCCCC1 here?
The Potency was “inactive”.

Which Potency does the source give for Cc1ccc(NC2=C(c3ccc(C(F)(F)F)cc3)C(=O)c3ccccc32)cc1F here?
Its Potency is “inactive”.

Which Potency does the source give for Cc1cc([N+](=O)[O-])c(-c2ccc(/C=N/n3cnnc3)o2)cc1Cl here?
Its Potency is “inactive”.

How did the Potency turn out when COc1ccc(C(=O)Nc2ccccc2C(=O)N/N=C/c2ccccc2OC)cc1 was run?
The Potency was 0.0757 µM (active).

How did the Potency turn out when CCCNC(=O)C(CC)n1nc(CC)n2c(cc3oc(C)cc32)c1=O (centres undefined) was run?
The Potency was “inactive”.

How did the Potency turn out when COC(=O)c1cn(CC(=O)NCc2cccs2)c2ccccc12 was run?
The Potency was “inactive”.

How did the Potency turn out when C/C(=N\Nc1ncc(Cl)cc1Cl)c1cccs1 was run?
The Potency was 9.53 µM (active).

With CCc1ccc2ncc3c(-c4ccc(C)cc4)nn(CC(=O)NCc4ccccc4)c3c2c1 as the compound, how does the Potency read?
Its Potency is “inactive”.

CCc1ccc(C(=O)COC(=O)c2ccco2)cc1 was tested. Which Potency did it give?
The Potency was 0.478 µM (active).

CCOc1ccc(NC(=O)CN(C)C(=O)CCSc2ccc(F)cc2)cc1OCC was tested. Which Potency did it give?
The Potency was “inactive”.

For CCOc1ccc(NC(=O)C(=O)NCCc2csc3nc(-c4ccccc4F)nn23)cc1, which Potency is on record?
Its Potency is “inactive”.

CCOc1ccc(OCC)c(NS(=O)(=O)c2ccc3[nH]c(=O)ccc3c2)c1 was tested. Which Potency did it give?
The Potency was “inactive”.

Which Potency does the source give for CCS(=O)(=O)c1cc([N+](=O)[O-])c(Sc2ccccc2N)s1 here?
Its Potency is 4.26 µM (active).

For CCCc1nc2c(c(=O)c3ccccc3n2C)c(=O)n1-c1cc(C)cc(C)c1, which Potency is on record?
The Potency was 15.1 µM (active).

Which Potency does the source give for Cc1ccc(N2CC(c3nnc(Cc4ccccc4Cl)o3)CC2=O)cc1 (centres undefined) here?
The Potency was “inactive”.

With Cc1cc(Nc2ccc(N3CCOCC3)cc2)c2cccc(C)c2n1 as the compound, how does the Potency read?
The Potency was “inactive”.

O=C(CNC(=O)c1cccnc1)N/N=C/c1cc(Br)c(O)c(Br)c1 was tested. Which Potency did it give?
The Potency was “inactive”.

Which Potency does the source give for Cc1ccc(-c2nc(C#N)c(NCCCn3ccnc3)o2)cc1 here?
Its Potency is 21.3 µM (active).

Which Potency does the source give for CC1=CC(C)(C)N(C(=O)CSc2nnc(-c3ccccc3)o2)c2ccc(C)cc21 here?
Its Potency is “inactive”.

How did the Potency turn out when O=C(CCc1nc2sc3c(c2c(=O)[nH]1)CCCC3)NCC(=O)Nc1ccccc1Br was run?
Its Potency is “inactive”.

COc1ccc(NC(=O)CSc2nnc(C3CC3)n2C)cc1S(=O)(=O)N1CCCCC1 was tested. Which Potency did it give?
The Potency was “inactive”.

For O=S(=O)(Nc1ccccc1Br)c1cccs1, which Potency is on record?
Its Potency is “inactive”.

How did the Potency turn out when CCS(=O)(=O)N1CCc2cc(C(=O)N3CCN(c4ccccc4OC)CC3)ccc21 was run?
Its Potency is “inactive”.

For c1ccc(NCc2cccc3ccccc23)nc1, which Potency is on record?
The Potency was “inactive”.
